Source: PubChem BioAssay (Tox21)
Calls of active or inactive are those of the source. A call without a number means that no potency is given here. Calls come from the whole dose curve; as a rule, active = well fitted curve in the direction sought with a large enough effect in the repeat runs; inconclusive = weak or mixed curves; inactive = flat fitted curve, though single readings scatter.

Assay: qHTS assay to test for compound auto fluorescence at 460 nm (blue) in HepG2 cells (AID 720687)
Conditions: autofluorescence 405/460 nm, 1 h; series mostly up to 46 µM
From the text: U.S. Tox21 Program National Center for Advancing Translational Sciences [NCATS] NIH Chemical Genomics Center [NCGC] U.S. Environmental Protection Agency [EPA] National Institutes of Environmental Health Sciences [NIEHS] National Toxicology Program [NTP] U.S. Food and Drug Administration [FDA] Tox21 Assay Overview: Compound auto fluorescence often interferes with screening of the compound library against various biological targets and signaling pathways. Some of these compounds may have fluorophoric properties. Such properties may interfere with the assay outputs resulting in false positives and/or negatives. To decrease such complications and ensure the compound activities are relevant in terms of biological response, the Tox21 10K compound library was screened for auto fluorescence. From the fluorophores used as reporter signals in our screening assays, the auto fluorescence equivalencies of compounds against three fluorophores have been evaluated: Triamterene, Fluorescein and Rose Bengal sodium for blue, green and red fluorescence, respectively. The fluorescence intensities were measured using Excitation/Emission wavelengths at 405/460nm, 485/535nm and 540/590nm for blue, green and red labels, respectively. This assay includes the blue fluorescence data.
Tox21 Assay Protocol Summary: 2,000 HepG2 cells in 5 uL of culture medium (MEM containing 10% FBS) per well were dispensed into black wall/clear bottom 1536-well plates using a Multidrop Combi Dispenser (ThermoFisher Scientific, Waltham, MA). The assay plates were incubated overnight at 37 C to allow cell attachment to the well bottom, followed by the transfer of 23 nL compound or DMSO vehicle by a pintool work station (Kalypsys , San Diego, CA). After the assay plates were incubated for 1 hr at 37 C and 5% CO2, fluorescence intensities in the assay plates were measured by an Envision (PerkinElmer, Shelton, CT) plate reader using three labels for measuring blue, green and red fluorescence at […] 460, 535 and 590 nm respectively.

| Compound | Potency |
| --- | --- |
| CN1CCN(CCCN2c3ccccc3Sc3ccc(C(F)(F)F)cc32)CC1 | inactive |
| COC(=O)C[C@](O)(CCCC(C)(C)O)C(=O)O[C@@H]1C(OC)=CC23CCCN2CCc2cc4c(cc2[C@H]13)OCO4 (stereo not given in full) | inactive |
| NC(=O)[C@H]1O[C@@H](O)[C@H](O)[C@@H](O)[C@@H]1O | inactive |
| Cc1ccc(C(C)(C)c2ccc(C)cc2)cc1 | inactive |
| CC1(C)C[C@@H]1C(=O)N/C(=C\CCCCSC[C@H](N)C(=O)O)C(=O)O | inactive |
| CCCCCN=C(N)N/N=C/c1c[nH]c2ccc(OC)cc12 | inactive |
| NS(=O)(=O)c1cc(Cl)c(Cl)c(S(N)(=O)=O)c1 | inactive |
| NCC(O)CC(=O)O (stereo not given) | inactive |
| O=C(CCCCCCCCc1cccnc1)N1CCC(C=C(c2ccccc2)c2ccccc2)CC1 | inactive |
| COc1ccc2ccccc2c1 | inactive |
| O=C1c2ccccc2CN2C(=O)c3ccccc3CN12 | inactive |
| CCC(O)c1ccccc1 (stereo not given) | inactive |
| N=C(N)n1cccn1 | inactive |
| FC(F)(F)COCC(F)(F)F | inactive |
| O=C(Nc1ccccc1)c1cc(Cl)ccc1O | inactive |
| C[C@H](NCCc1ccc(O)cc1)[C@H](O)c1ccc(O)cc1 | inactive |
| CN1C(=O)C[C@@H](C(=O)N[C@@H](Cc2cnc[nH]2)C(=O)N2CCC[C@H]2C(N)=O)NC1=O | inactive |
| N[C@H](C(=O)O)[C@@H]1CC(Cl)=NO1 | inactive |
| CCCCCCCCCCCCCCCCCCNC(=O)OC1CCN(C(=O)OC[C@H](COC(=O)N(Cc2cccc[n+]2CC)C(=O)c2ccccc2OC)OC)CC1 | inactive |
| CNC(=O)OCc1cccc(COC(=O)NC)n1 | inactive |

| Compound | Potency |
| --- | --- |
| NC(N)=NCc1cccc(I)c1 | inactive |
| CCCCCCCC[N+](C)(C)CCCCCCCC | inactive |
| CC(CNC(=O)c1cccnc1)NC(=O)c1cccnc1 (stereo not given) | inactive |
| CC(C)(C)C(=O)OCC(=O)[C@H]1CC[C@H]2[C@@H]3CCC4=CC(=O)CC[C@]4(C)[C@H]3CC[C@]12C | inactive |
| CC(C)(S)C(=O)N[C@@H](CS)C(=O)O | inactive |
| O=P(O)(O)OP(=O)(O)OP(=O)(O)O | inactive |
| CNCC(=O)N[C@@H](CCCN=C(N)N)C(=O)N[C@H](C(=O)N[C@@H](Cc1ccc(O)cc1)C(=O)N[C@H](C(=O)N[C@@H](Cc1cnc[nH]1)C(=O)N1CCC[C@H]1C(=O)N[C@@H](C)C(=O)O)C(C)C)C(C)C | inactive |
| CC(O)(c1ccc(Cl)cc1)c1ccc(Cl)cc1 | inactive |
| c1ccc(-n2cnnn2)cc1 | inactive |
| NC(=O)C1c2ccccc2CCc2ccccc21 | inactive |
| O=C(O)/C=C/C(=O)Nc1ccc(S(=O)(=O)Nc2nccs2)cc1 | inactive |
| CCN(CC)CCn1c(=O)c(Cc2ccc(OC)cc2)nc2ccccc21 | inactive |
| CC[C@H]1OC(=O)[C@H](C)C(=O)[C@H](C)[C@@H](O[C@@H]2O[C@H](C)C[C@H](N(C)C)[C@H]2O)[C@](C)(OC)C[C@@H](C)C(=O)[C@H](C)[C@H]2N(CCCCn3cnc(-c4cccnc4)c3)C(=O)O[C@]12C | inactive |
| CCN(CC)CC#CCOC(=O)C(O)(c1ccccc1)C1CCCCC1 (stereo not given) | inactive |
| Cc1cc(C(=O)NCCc2ccc(S(=O)(=O)NC(=O)NN3CCCCCC3)cc2)no1 | inactive |
| CO[C@H](C(=O)[C@@H](O)[C@@H](C)O)C1Cc2cc3cc(O[C@H]4C[C@@H](O[C@H]5C[C@@H](O)[C@H](O)[C@@H](C)O5)[C@@H](O)[C@@H](C)O4)c(C)c(O)c3c(O)c2C(=O)[C@H]1O[C@H]1C[C@@H](O[C@H]2C[C@@H](O[C@H]3C[C@](C)(O)[C@H](O)[C@@H](C)O3)[C@H](O)[C@@H](C)O2)[C@H](O)[C@@H](C)O1 (stereo not given in full) | inactive |
| O=C1OC(O)C(C(Cl)Cl)=C1Cl (stereo not given) | inactive |
| O=C(O)c1cc(O)c2c(c1)[C@H]([C@H]1c3cc(C(=O)O)cc(O)c3C(=O)c3c(O[C@@H]4O[C@H](CO)[C@@H](O)[C@H](O)[C@H]4O)cccc31)c1cccc(O[C@@H]3O[C@H](CO)[C@@H](O)[C@H](O)[C@H]3O)c1C2=O | inactive |
| NCCCC(=O)O | inactive |
| COC(=O)[C@H]1[C@H]2C[C@H]3c4[nH]c5ccccc5c4CCN3C[C@H]2CC[C@@H]1O | inactive |
